Test results published in the supplement of paper PMC4466140.

B1: unnamed (peptide)
chain: TTAPALPSLPPPPLL
B2: unnamed (peptide)
chain: PELAPKREAPKPPAN

Target: AgAbp1
Test: SPOT peptide array binding signal intensity (averaged, normalized) (arbitrary units (background-subtracted, floor 0; scale differs between SH3 domains)); higher = stronger binding of the SH3 domain to the peptide
In short: (§1)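 GST-fused SH3 domains, from four yeast species, were produced in E. coli BL21(DE3) and captured on glutathione Sepharose. Membranes of cellulose carrying synthetic 15-mer peptides, in which cysteines had been replaced by serines, were exposed to each domain at 10 μg/ml overnight at 4°C in TBS-based blocking buffer. After anti-GST antibody, an HRP anti-mouse secondary and luminol, spots were imaged and quantified using Genespotter. Binding signal is normalized and background-subtracted spot intensity, averaged over replicates, in arbitrary units that differ between domains.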

Row | Binder | SPOT peptide array binding signal intensity
1 | B1 | 0.5

Target: AgBbc1
Test: as above
In short: as §1

Row | Binder | SPOT peptide array binding signal intensity
2 | B1 | ≤ 0

Target: AgBem1-D1
Test: as above
In short: as §1

Row | Binder | SPOT peptide array binding signal intensity
3 | B1 | ≤ 0

Target: AgBzz1-D1
Test: as above
In short: as §1

Row | Binder | SPOT peptide array binding signal intensity
4 | B1 | 22

Target: AgBzz1-D2
Test: as above
In short: as §1

Row | Binder | SPOT peptide array binding signal intensity
5 | B1 | 25

Target: AgCyk3
Test: as above
In short: as §1

Row | Binder | SPOT peptide array binding signal intensity
6 | B1 | ≤ 0

Target: AgFus1
Test: as above
In short: as §1

Row | Binder | SPOT peptide array binding signal intensity
7 | B1 | ≤ 0

Target: AgHof1
Test: as above
In short: as §1

Row | Binder | SPOT peptide array binding signal intensity
8 | B1 | 1690

Target: AgHse1
Test: as above
In short: as §1

Row | Binder | SPOT peptide array binding signal intensity
9 | B1 | ≤ 0

Target: AgLsb1
Test: as above
In short: as §1

Row | Binder | SPOT peptide array binding signal intensity
10 | B1 | ≤ 0

Target: AgLsb4
Test: as above
In short: as §1

Row | Binder | SPOT peptide array binding signal intensity
11 | B1 | ≤ 0

Target: AgMyo5
Test: as above
In short: as §1

Row | Binder | SPOT peptide array binding signal intensity
12 | B1 | 3050

Target: AgNbp2
Test: as above
In short: as §1

Row | Binder | SPOT peptide array binding signal intensity
13 | B1 | ≤ 0

Target: AgRvs167
Test: as above
In short: as §1

Row | Binder | SPOT peptide array binding signal intensity
14 | B1 | 0.667

Target: AgSho1
Test: as above
In short: as §1

Row | Binder | SPOT peptide array binding signal intensity
15 | B1 | ≤ 0

Target: AgSla1-D1-D2
Test: as above
In short: as §1

Row | Binder | SPOT peptide array binding signal intensity
16 | B1 | ≤ 0

Target: AgSla1-D3
Test: as above
In short: as §1

Row | Binder | SPOT peptide array binding signal intensity
17 | B1 | 3

Target: CaAbp1-D1
Test: as above
In short: as §1

Row | Binder | SPOT peptide array binding signal intensity
18 | B1 | 5

Target: CaAbp1-D2
Test: as above
In short: as §1

Row | Binder | SPOT peptide array binding signal intensity
19 | B1 | 21

Target: CaBbc1
Test: as above
In short: as §1

Row | Binder | SPOT peptide array binding signal intensity
20 | B1 | 3

Target: CaBem1-D1
Test: as above
In short: as §1

Row | Binder | SPOT peptide array binding signal intensity
21 | B1 | ≤ 0

Target: CaBzz1-D1
Test: as above
In short: as §1

Row | Binder | SPOT peptide array binding signal intensity
22 | B1 | 3.5

Target: CaBzz1-D2
Test: as above
In short: as §1

Row | Binder | SPOT peptide array binding signal intensity
23 | B1 | ≤ 0

Target: CaCyk3
Test: as above
In short: as §1

Row | Binder | SPOT peptide array binding signal intensity
24 | B1 | ≤ 0

Target: CaFus1
Test: as above
In short: as §1

Row | Binder | SPOT peptide array binding signal intensity
25 | B1 | ≤ 0

Target: CaHof1
Test: as above
In short: as §1

Row | Binder | SPOT peptide array binding signal intensity
26 | B1 | 873

Target: CaHse1
Test: as above
In short: as §1

Row | Binder | SPOT peptide array binding signal intensity
27 | B1 | 5.75

Target: CaLsb1
Test: as above
In short: as §1

Row | Binder | SPOT peptide array binding signal intensity
28 | B1 | 0.5

Target: CaLsb4
Test: as above
In short: as §1

Row | Binder | SPOT peptide array binding signal intensity
29 | B1 | ≤ 0

Target: CaMyo5
Test: as above
In short: as §1

Row | Binder | SPOT peptide array binding signal intensity
30 | B1 | 1950

Target: CaNbp2
Test: as above
In short: as §1

Row | Binder | SPOT peptide array binding signal intensity
31 | B1 | ≤ 0

Target: CaRvs167
Test: as above
In short: as §1

Row | Binder | SPOT peptide array binding signal intensity
32 | B1 | 1

Target: CaRvs167-3
Test: as above
In short: as §1

Row | Binder | SPOT peptide array binding signal intensity
33 | B1 | 1

Target: CaSho1
Test: as above
In short: as §1

Row | Binder | SPOT peptide array binding signal intensity
34 | B1 | ≤ 0

Target: CaSla1-D1-D2
Test: as above
In short: as §1

Row | Binder | SPOT peptide array binding signal intensity
35 | B1 | ≤ 0

Target: CaSla1-D3
Test: as above
In short: as §1

Row | Binder | SPOT peptide array binding signal intensity
36 | B1 | 0.25

Target: ScAbp1
Test: as above
In short: as §1

Row | Binder | SPOT peptide array binding signal intensity
37 | B1 | 1

Target: ScBbc1
Test: as above
In short: as §1

Row | Binder | SPOT peptide array binding signal intensity
38 | B1 | 1

Target: ScBem1-D1
Test: as above
In short: as §1

Row | Binder | SPOT peptide array binding signal intensity
39 | B1 | 2

Target: ScBzz1-D1
Test: as above
In short: as §1

Row | Binder | SPOT peptide array binding signal intensity
40 | B1 | 190

Target: ScBzz1-D2
Test: as above
In short: as §1

Row | Binder | SPOT peptide array binding signal intensity
41 | B1 | ≤ 0

Target: ScCyk3
Test: as above
In short: as §1

Row | Binder | SPOT peptide array binding signal intensity
42 | B1 | ≤ 0

Target: ScFus1
Test: as above
In short: as §1

Row | Binder | SPOT peptide array binding signal intensity
43 | B1 | ≤ 0

Target: ScHof1
Test: as above
In short: as §1

Row | Binder | SPOT peptide array binding signal intensity
44 | B1 | 2250

Target: ScHse1
Test: as above
In short: as §1

Row | Binder | SPOT peptide array binding signal intensity
45 | B1 | ≤ 0

Target: ScLsb1
Test: as above
In short: as §1

Row | Binder | SPOT peptide array binding signal intensity
46 | B1 | ≤ 0

Target: ScLsb2
Test: as above
In short: as §1

Row | Binder | SPOT peptide array binding signal intensity
47 | B1 | ≤ 0

Target: ScLsb3
Test: as above
In short: as §1

Row | Binder | SPOT peptide array binding signal intensity
48 | B1 | ≤ 0

Target: ScLsb4
Test: as above
In short: as §1

Row | Binder | SPOT peptide array binding signal intensity
49 | B1 | ≤ 0

Target: ScMyo3
Test: as above
In short: as §1

Row | Binder | SPOT peptide array binding signal intensity
50 | B1 | 2800

Target: ScMyo5
Test: as above
In short: as §1

Row | Binder | SPOT peptide array binding signal intensity
51 | B1 | 2300

Target: ScNbp2
Test: as above
In short: as §1

Row | Binder | SPOT peptide array binding signal intensity
52 | B1 | ≤ 0

Target: ScPex13
Test: as above
In short: as §1

Row | Binder | SPOT peptide array binding signal intensity
53 | B1 | 214

Target: ScRvs167
Test: as above
In short: as §1

Row | Binder | SPOT peptide array binding signal intensity
54 | B1 | ≤ 0

Target: ScSho1
Test: as above
In short: as §1

Row | Binder | SPOT peptide array binding signal intensity
55 | B1 | 42

Target: ScSla1-D1-D2
Test: as above
In short: as §1

Row | Binder | SPOT peptide array binding signal intensity
56 | B1 | ≤ 0

Target: ScSla1-D3
Test: as above
In short: as §1

Row | Binder | SPOT peptide array binding signal intensity
57 | B1 | 1.5

Target: SpAbp1-D1
Test: as above
In short: as §1

Row | Binder | SPOT peptide array binding signal intensity
58 | B1 | ≤ 0

Target: SpBbc1
Test: as above
In short: as §1

Row | Binder | SPOT peptide array binding signal intensity
59 | B1 | 7.5

Target: SpBzz1-D1
Test: as above
In short: as §1

Row | Binder | SPOT peptide array binding signal intensity
60 | B1 | 124

Target: SpBzz1-D2
Test: as above
In short: as §1

Row | Binder | SPOT peptide array binding signal intensity
61 | B1 | ≤ 0
62 | B2 | 0.5

Target: SpCyk3
Test: as above
In short: as §1

Row | Binder | SPOT peptide array binding signal intensity
63 | B1 | 1
64 | B2 | 1

Target: SpHof1
Test: as above
In short: as §1

Row | Binder | SPOT peptide array binding signal intensity
65 | B1 | ≤ 0
66 | B2 | 0.5

Target: SpHof1-2
Test: as above
In short: as §1

Row | Binder | SPOT peptide array binding signal intensity
67 | B1 | 39.8
68 | B2 | 1.5

Target: SpHof1-3
Test: as above
In short: as §1

Row | Binder | SPOT peptide array binding signal intensity
69 | B1 | ≤ 0
70 | B2 | 1

Target: SpHse1
Test: as above
In short: as §1

Row | Binder | SPOT peptide array binding signal intensity
71 | B1 | ≤ 0
72 | B2 | 7.5

Target: SpLsb1
Test: as above
In short: as §1

Row | Binder | SPOT peptide array binding signal intensity
73 | B1 | ≤ 0
74 | B2 | ≤ 0

Target: SpLsb4
Test: as above
In short: as §1

Row | Binder | SPOT peptide array binding signal intensity
75 | B1 | ≤ 0
76 | B2 | ≤ 0

Target: SpMyo1
Test: as above
In short: as §1

Row | Binder | SPOT peptide array binding signal intensity
77 | B1 | 1940
78 | B2 | 1220

Target: SpNbp2
Test: as above
In short: as §1

Row | Binder | SPOT peptide array binding signal intensity
79 | B1 | ≤ 0
80 | B2 | ≤ 0

Target: SpPex13
Test: as above
In short: as §1

Row | Binder | SPOT peptide array binding signal intensity
81 | B1 | 11
82 | B2 | ≤ 0

Target: SpRvs167
Test: as above
In short: as §1

Row | Binder | SPOT peptide array binding signal intensity
83 | B1 | ≤ 0
84 | B2 | ≤ 0

Target: SpSla1-D1-D2
Test: as above
In short: as §1

Row | Binder | SPOT peptide array binding signal intensity
85 | B1 | 4
86 | B2 | ≤ 0

Target: SpSla1-D3
Test: as above
In short: as §1

Row | Binder | SPOT peptide array binding signal intensity
87 | B1 | 2
88 | B2 | ≤ 0
